The experiment can be described thus: restorers of sdo1-deficient yeast growth – S. cerevisiae, bone marrow failure model, primary screen (AID 817).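 Also: z-score against mean and SD of all compound wells on the same plate.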 The conditions noted are these: S. cerevisiae sdo1-depleted JHY4D growth rescue, at 10 µM, stronger effect = higher value, pdr5 snq2 efflux-pump mutant strain.
Where [1] appears, read: OD600, measured here: growth rescue at 24 h.

The structures appear in SMILES notation. The campaign covered roughly 140,000 compounds. About 300 (0.21%) were called active.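 The calls were made as follows: active = z-score above 3 at both the 24 hr and the 30 hr optical density reads; inactive = the rest, inconclusive results apart.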 For the sample, actives were picked, then their nearest neighbours and some compounds at random.

Turning to `O=C(CCN1C(=O)c2ccccc2C1=O)C1=NN[C@@H]2C(=O)N(c3ccc(F)cc3)C(=O)[C@H]12`, the z-score is, setting by setting: (OD600 30 h) 0.12 (inactive); under setting [1], -0.42.

On to `C=CCN(c1ccc(C(=O)Nc2cc(C)cc(C)c2)cc1)S(C)(=O)=O`, for which the z-score runs as follows: (OD600 30 h) -0.5 (inactive); under setting [1], -0.78.

Regarding `COc1cc(/C=C/CO)cc(OC)c1O[C@@H]1O[C@H](CO)[C@@H](O)[C@H](O)[C@H]1O`, the z-score (OD600 30 h) is 0.24 (inactive) and the z-score under setting [1] is 0.99.

Turning to `CS(=O)(=O)Nc1ccc(C(=O)N2CCCC2)cc1`, the z-score is 8.85 (active) (OD600 30 h) and 8.64 under setting [1].

Consider `Cc1ccc(C)c(OCC(=O)N2CCN(C(=O)c3ccco3)CC2)c1`, for which the z-score is, setting by setting: (OD600 30 h) 2.17 (inactive); under setting [1], 2.

Consider `O=[N+]([O-])c1cccc(S(=O)(=O)N2CCCCCC2)c1`, for which the z-score (OD600 30 h) was 0.38 (inactive) and the z-score under setting [1] is -0.08.

`COc1ccc(COC(=O)N/N=C(\C)CC(=O)Nc2ccc(Cl)cc2)cc1`: the z-score is, setting by setting: (OD600 30 h) -0.6 (inactive); under setting [1], -0.79.

Turning to `O=C(CSc1nc2ccccc2c(=O)n1CCCO)N1CCc2ccccc21`, the z-score (OD600 30 h) was -1.29 (inactive) and the z-score under setting [1] was -0.81.

Turning to `CN(C)/C(=N\OC(=O)c1ccccc1)c1nonc1N`, the z-score by setting is: (OD600 30 h) -0.17 (inactive); under setting [1], 0.24.

As to `Cc1ccc(/C=N/NC(=O)CNC(=O)COc2ccccc2)o1`, the z-score by setting is: (OD600 30 h) 1.11 (inactive); under setting [1], 1.1.

In the case of `CCOC(=O)C1CCN(C(=O)c2ccccc2N(C)S(=O)(=O)c2ccccc2)CC1`, the z-score reads like this: (OD600 30 h) 0.01 (inactive); under setting [1], -0.21.

For the compound `CCCNC(=O)NC(=O)COC(=O)CC(NC(N)=O)c1ccc(Cl)cc1` (stereo not given), the z-score is, setting by setting: (OD600 30 h) 1.01 (inactive); under setting [1], 0.32.

In the case of `Cc1ccc(S(=O)(=O)/N=C(/Nc2ccccn2)c2ccc(Cl)cc2)cc1`, the z-score runs as follows: (OD600 30 h) -1.04 (inactive); under setting [1], -0.87.

For `CCOC(=O)CNC(=O)/C=C/c1c(Cl)cccc1Cl`, the z-score by setting is: (OD600 30 h) -0.54 (inactive); under setting [1], -0.72.

`Cc1ccc(Nc2ccc(C(N)=O)cc2[N+](=O)[O-])cc1`: the z-score is 0.35 (inactive) (OD600 30 h) and 0.28 under setting [1].

On to `O=C(Nc1ccccc1Cl)c1ccccc1S(=O)(=O)c1ccccc1[N+](=O)[O-]`, for which the z-score reads like this: (OD600 30 h) 0.14 (inactive); under setting [1], 0.15.

`COc1ccc(-c2csc(NC(=O)COC(=O)c3ccc(Br)o3)n2)cc1`: the z-score was 1.63 (inactive) (OD600 30 h) and 1.52 under setting [1].

In the case of `Cc1c(C(=O)NCCN2C(=O)S/C(=C\c3cccs3)C2=O)cccc1[N+](=O)[O-]`, the z-score reads like this: (OD600 30 h) -0.51 (inactive); under setting [1], -0.6.

In the case of `COC(=O)Cc1ccc(OCC(=O)Nc2ccc(OC(F)(F)F)cc2)cc1`, the z-score was 0.38 (inactive) (OD600 30 h) and 0.19 under setting [1].

Regarding `COc1cc(OC)c(-n2cc(-c3ccc(Cl)cc3)[nH]c2=O)cc1Cl`, the z-score by setting is: (OD600 30 h) 0.21 (inactive); under setting [1], 1.29.

In the case of `CCC(C)C(=O)Nc1cc([N+](=O)[O-])ccc1Cl` (stereo not given), the z-score is 0.25 (inactive) (OD600 30 h) and -0.26 under setting [1].

`CCOC(=O)c1c(NC(=S)Nc2ccccc2C)sc2c1CCC2`: the z-score was -0.66 (inactive) (OD600 30 h) and 0.75 under setting [1].

For `COc1ccc(C(=O)NC2(C(F)(F)F)NC(=O)N(CCCc3ccccc3)C2=O)c(OC)c1OC` (stereo not given), the z-score (OD600 30 h) is -0.49 (inactive) and the z-score under setting [1] is 0.17.

As to `Clc1cccc(CN2COc3c(cc(Cl)c4cccnc34)C2)c1`, the z-score reads like this: (OD600 30 h) -1.42 (inactive); under setting [1], 1.02.

Turning to `COC(=O)c1onc(-c2c(OC)cc(OC)cc2OC)c1C(=O)OC`, the z-score was 0.49 (inactive) (OD600 30 h) and 0.26 under setting [1].

For the compound `NC(=O)CCC(NS(=O)(=O)c1ccc(Cl)cc1)C(=O)NCc1ccccc1Cl` (stereo not given), the z-score reads like this: (OD600 30 h) -0.28 (inactive); under setting [1], -1.21.

On to `CCOC(=O)C1=C(c2ccc(OC)cc2)C(=O)c2ccccc2C1=O`, for which the z-score by setting is: (OD600 30 h) -1.39 (inactive); under setting [1], -0.65.

For `O=C(NC(=S)Nc1ccc2oc(=O)ccc2c1)c1ccc(-c2cccc(Cl)c2Cl)o1`, the z-score is -0.64 (inactive) (OD600 30 h) and 0.44 under setting [1].

With `COc1ccc(NC(=O)CC2C(=O)OCC3CCCCN32)cc1Cl` (stereo not given), the z-score reads like this: (OD600 30 h) 0.14 (inactive); under setting [1], -0.04.

For the compound `COC(=O)c1c(NC(=O)CN2C(=O)NC(CCc3ccccc3)C2=O)sc2c1CCCCC2` (stereo not given), the z-score runs as follows: (OD600 30 h) 0.43 (inactive); under setting [1], 0.79.

For the compound `COc1ccccc1N1CCN(C(=O)C(=O)N/N=C/c2ccccc2F)CC1`, the z-score is 1.25 (inactive) (OD600 30 h) and 0.28 under setting [1].

On to `CCc1ccc(C2N3CC4([N+](=O)[O-])CN2CC([N+](=O)[O-])(C3)C4(C)C)cc1` (stereo not given), for which the z-score is 1.48 (inactive) (OD600 30 h) and 1.35 under setting [1].

Consider `CC(=O)Nc1ccc(S(=O)(=O)NC2(C(F)(F)F)C(=O)Nc3c2c(=O)[nH]c(=O)n3Cc2ccccc2)cc1` (stereo not given), for which the z-score is 0.9 (inactive) (OD600 30 h) and -0.08 under setting [1].

As to `CCOc1ccc(C(=O)NC(=S)Nc2ccc(N3CCOCC3)c(Cl)c2)cc1[N+](=O)[O-]`, the z-score runs as follows: (OD600 30 h) -1.76 (inactive); under setting [1], -1.28.

Consider `CC1(C)C=C2[C@H]3CC[C@@H]4[C@@]5(C)CCC(=O)C(C)(C)[C@@H]5CC[C@@]4(C)[C@]3(C)CC[C@@]2(C(=O)O)CC1`, for which the z-score was -0.02 (inactive) (OD600 30 h) and -0.53 under setting [1].

With `COc1cc(CC(=O)N/N=C/c2ccccc2)c([N+](=O)[O-])cc1OC`, the z-score reads like this: (OD600 30 h) 0.66 (inactive); under setting [1], 0.79.

As to `CN(C)C(CNC(=O)c1ccc(S(=O)(=O)NCc2ccco2)cc1)c1ccccc1` (stereo not given), the z-score was 0.96 (inactive) (OD600 30 h) and 0.68 under setting [1].

With `Cc1ccc(Nc2cc(C)nc3c(C)ccc([N+](=O)[O-])c23)cc1`, the z-score is, setting by setting: (OD600 30 h) -2.1 (inactive); under setting [1], -1.28.

On to `COc1ccc2c(CN3CCN(S(=O)(=O)c4cccs4)CC3)cc(=O)oc2c1`, for which the z-score was -1.29 (inactive) (OD600 30 h) and -1.27 under setting [1].

As for `Cc1cccc(Nc2nc3c(S(=O)(=O)c4ccccc4)nnn3c3ccccc23)c1C`, the z-score reads like this: (OD600 30 h) 2.09 (inactive); under setting [1], 3.12.
